Source: ChEMBL document CHEMBL1157539, “Thousands of chemical starting points for antimalarial lead identification” (Nature, 2010)

What was measured:
Assay type in all cases: functional
[1] = system: Plasmodium falciparum; assay: GSK_TCMDC: Inhibition of Plasmodium falciparum 3D7 in whole red blood cells, using parasite LDH activity as an index of growth. Test compounds present at 2uM
[2] = system: Plasmodium falciparum; assay: GSK_TCMDC: Inhibition of Plasmodium falciparum Dd2 in whole red blood cells, using parasite LDH activity as an index of growth. Test compounds present at 2uM
[3] = system: HepG2; assay: GSK_TCMDC: Percent inhibition of human HepG2 cell line. Test compounds present at 10uM.

SMILES | Inhibition [1] [%] | Inhibition [2] [%] | Inhibition [3] [%]
CN(C)CCOc1cccc(-c2cnc(N)c(-c3nc4cc(S(C)(=O)=O)ccc4[nH]3)c2)c1.O=C(O)C(F)(F)F | 100 | 82 | 39
CC(=O)Nc1ccc(OCCN(Cc2ccccc2OC(F)(F)F)c2ccc(C(F)(F)F)c(C#N)c2)c(Cl)c1 | 96 | 96 | 8
Cl.N=C(N)NN=Cc1c2ccc(Cl)cc2c(Cl)c2ccc(Cl)cc12 | 100 | 90 | 28
CCN(Cc1ccccc1)C1CCN(Cc2cc(Br)ccc2O)CC1.O=C(O)C(=O)O | 97 | 97 | 6
CC(C)c1ccc(CN2CCC(CNC(=O)c3cc(-c4ccccc4F)cs3)C2)cc1.O=C(O)C(F)(F)F (centres undefined) | 100 | 29 | 32
Cc1nc(-c2ccc(-c3ccc(C(=O)Nc4ccc(I)c(OCC5CCCN5C)c4)cc3)c(C)c2)no1.Cl (centres undefined) | 97 | 39 | 100
CCCc1cc(Cc2cnc(N)nc2N)cc(CCC)c1OCCCC(=O)OCC | 94 | 0 | 0
Cc1n[nH]c2ccc(-c3cc(OC[C@@H](N)Cc4ccccc4)cnc3-c3cc4ccccc4s3)cc12.O=C(O)C(F)(F)F | 99 | 68 | 41
Nc1nccc2ccc(-c3ccc(Oc4ccccc4)cc3)cc12.O=C(O)C(F)(F)F | 98 | 80 | 36
COc1cc2nc(N3CCC(CNC(=O)c4ccc(-c5ccc(-c6noc(C)n6)cc5C)cc4)CC3)nc(N)c2cc1OC | 100 | 99 | 99
Cc1cc2c(cc1C(F)(F)F)N(C(=O)Nc1cccc(C(=O)NC3CCN(Cc4ccccc4)CC3)c1)CC2 | 91 | 0 | 19
Cc1cccc2nc(-c3cccc(-c4cccc(NC(=O)Nc5ccc(Cl)c(Cl)c5)c4)c3)[nH]c12 | 100 | 96 | 24
COc1ccc2nc(-c3cc(-c4ccc(NC(=O)CN5CCOCC5)cc4)cnc3N)[nH]c2c1 | 100 | 72 | 52
CCCCn1c(N)c(N(Cc2ccco2)C(=O)C=Cc2cc(OC)c3c(c2)OCCO3)c(O)nc1=O | 85 | 94 | 4
Cc1cc(NC(=O)[C@H](CC2CCCCC2)Nc2ccc(C#N)c3ccccc23)ccc1F.O=C(O)C(F)(F)F | 100 | 99 | 21
CCN(CC)CCOc1ccc(C(O)(C#CC(O)(c2ccc(OCCN(CC)CC)cc2)c2ccc([N+](=O)[O-])cc2)c2ccc([N+](=O)[O-])cc2)cc1 (centres undefined) | 98 | 97 | 55
Cl.N#Cc1ccc2c(c1)CCN(CCC1CCC(NC(=O)Nc3cnc4ccccc4c3)CC1)C2 (centres undefined) | 93 | 9 | 14
COc1ccc(CNCCCCCNCc2ccc(Cl)c(Cl)c2)cc1Cl | 98 | 43 | 42
Cc1cc(F)ccc1Nc1nc(N(C)c2ccccc2)c2cc(OCCCN(C)C)ccc2n1 | 100 | 49 | 31
Cc1ccc(C(=O)Nc2cccc(CN3CCCN(Cc4ccc(O)cc4)CC3)c2)s1.O=C(O)C(F)(F)F | 90 | 23 | 17
CCCc1ccc(S(=O)(=O)NC2CCN(C(=O)Nc3ccc(I)cc3)CC2)cc1 | 97 | 0 | 8
COc1c(C2CCN(CCCCNC(=O)c3ccc(C)c(-c4ccc(C(F)(F)F)cc4)c3)CC2)ccc2c1CCCC2 | 86 | 79 | 76
Br.N=C1N=C(N)NC2(CCCCC2)N1OCCCOc1cccc2ccccc12 | 95 | 96 | 67
CC(C)NCc1cc(Nc2ccnc3cc(Cl)ccc23)ccc1O.Cl | 100 | 100 | 27
O=C(NC1CCN(Cc2ccc3c(c2)OCCO3)CC1)c1ccc(-c2cccc(C(F)(F)F)c2)s1.O=C(O)C(F)(F)F | 100 | 35 | 99
CC(C)(C)c1cc(C(=O)N2CCN(c3ccc(C(F)(F)F)cn3)CC2)n(Cc2ccc(F)cc2)n1 | 88 | 26 | 4
O=C(C=Cc1ccc(Cl)c(Cl)c1)NCCCCCN1CCC(CCNC(=O)C(c2ccccc2)c2ccccc2)CC1 | 90 | 43 | 61
Nc1nc2c(c(=O)[nH]1)CN(S(=O)(=O)c1ccc(C(=O)N[C@@H](CCC(=O)O)C(=O)O)cc1)CC2 | 95 | 96 | 49
